This note sets out measurements from PubChem BioAssay (Tox21).

Results filed as inconclusive are left out. Activity calls are given as the source filed them. Unless noted, calls follow the shape of the full dose curve.

Assay [1] in a line: Nuclear factor erythroid 2-related factor 2/antioxidant responsive element (Nrf2/ARE) small molecule agonists: qHTS cell viability counter screen in human keratinocytes (AID 1919968; active = well fitted curve in the direction sought with a large enough effect in the repeat runs; an effect the other way counts as inactive or inconclusive; also: nearly all actives have a fitted effect of over 55% in size; also: potency is read from the fitted curve at half-maximal effect). The method, boiled down:
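Cytotoxicity was multiplexed with the Nrf2/ARE luciferase assay in the same wells. Stably transfected HaCaT keratinocytes were treated with test compounds for 23 h at 37 C. Cell viability was then measured by CellTiter-Fluor fluorescence.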
In general terms: qHTS replaces the single test concentration by a dilution series.

Assay [2] can be described thus: Nuclear factor erythroid 2-related factor 2/antioxidant responsive element (Nrf2/ARE) small molecule agonists: luciferase reporter gene qHTS assay in human keratinocytes (AID 1919969). Also: nearly all actives have a fitted effect of over 35% in size. On the technique in general: In a reporter assay the amount or activity of a reporter protein is the signal.
For assay [3], the target named is KiSS-1 receptor (Homo sapiens) (UniProt Q969F8). Briefly: Human kisspeptin (KISS1R) small molecule agonists, calcium flux assay in KISS1R-HEK293 cells (AID 1920064; active = well fitted curve in the direction sought with a large enough effect in the repeat runs; an effect the other way counts as inactive or inconclusive). The method, boiled down:
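Agonist activity is monitored as intracellular calcium rise in engineered HEK293 cells carrying human KISS1R. Cells are dye-loaded for 1 h at 37 C before compound addition, and fluorescence is recorded for 3 min.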
A general note: Calcium flux is commonly read through the fluorescence of an indicator in the cells.

Assay [4] in a line: G protein-coupled receptor (GPCR) small molecule agonists, calcium flux assay: HEK293 wild type cell line counter screen (AID 1920065). The method, boiled down: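 Seed cells, incubate 18 h (37 C, 5% CO2); add calcium dye, 1 h at 37 C; pin-transfer compounds, ATP control or DMSO; read fluorescence 480/540 nm each second for 3 min.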
The nature of assay [5]: p53 small molecule agonists, cell-based qHTS assay with human liver microsomes: qHTS cell viability counter screen (AID 1963579). Also: nearly all actives have a fitted effect of over 45% in size. The method, boiled down:
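Metabolic activation used human liver microsomes and NADPH, both 0.5 mg/mL final, over 16 hours at 37 C on p53RE-bla cells (4,000/well). Cytotoxicity measured by CellTiter-Glo luminescence, 30 min at room temperature.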

Assay [6] is described as follows: p53 small molecule agonists, cell-based qHTS assay with rat liver microsomes: qHTS cell viability counter screen (AID 1963580). Also: nearly all actives have a fitted effect of over 45% in size. The method in brief: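 After the beta-lactamase ratio was read, CellTiter-Glo was added to the same wells and luminescence measured at 30 min; cells had been treated 16 h at 37 C with compounds, rat liver microsomes and NADPH (0.5 mg/mL final each).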

Assay [7] in a line: p53 small molecule agonists, cell-based qHTS assay: qHTS cell viability counter screen (AID 1963581). Also: nearly all actives have a fitted effect of over 45% in size. Also: potency is read from the fitted curve at half-maximal effect. The method, boiled down:
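Viability was counter-screened in parallel with the p53 agonist reporter by measuring intracellular ATP luminescence in the same HCT-116 p53RE-bla wells after 16 h compound treatment at 37 C.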

Assay [8] deals with 5-hydroxytryptamine receptor 2A (Homo sapiens) (UniProt P28223). Briefly: 5-hydroxytryptamine receptor 2A (HTR2A) small molecule antagonists, cell-based qHTS assay (AID 1963586). Also: nearly all actives have a fitted effect of over 45% in size. Also: potency is read from the fitted curve at half-maximal effect. The method, boiled down:
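CHO cells stably expressing human HTR2A were plated for 18 h at 37 C, then loaded with calcium dye for 1 h. Compounds were preincubated 5 min at room temperature before DOI (4 nM solution) was added. Kinetic fluorescence was read for 3 min.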

Assay [9] has the same target. As to the kind of experiment: 5-hydroxytryptamine receptor 2A (HTR2A) small molecule agonists, cell-based qHTS assay (AID 1963587). Also: nearly all actives have a fitted effect of over 30% in size. The method in brief: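 CHO cells stably expressing human HTR2A, plated 18 h, loaded with calcium dye 1 h at 37 C. Agonist mode: compounds added and intracellular calcium fluorescence recorded kinetically for 2 min at 1 sec intervals.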

Assay [10] deals with Muscarinic acetylcholine receptor M1 (Homo sapiens) (UniProt P11229). Briefly: Cholinergic receptor muscarinic 1 (CHRM1) small molecule agonists, cell-based qHTS assay (AID 1963589). Also: nearly all actives have a fitted effect of over 35% in size. The method, boiled down: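 Cells were plated and incubated 18 h at 37 C/5% CO2, loaded with calcium dye for 1 h at 37 C, then treated with compounds in DMSO. Fluorescence was recorded kinetically at 1 sec intervals.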
Muscarinic acetylcholine receptor M1 (Homo sapiens), sequence (P11229 whole entry, looked up): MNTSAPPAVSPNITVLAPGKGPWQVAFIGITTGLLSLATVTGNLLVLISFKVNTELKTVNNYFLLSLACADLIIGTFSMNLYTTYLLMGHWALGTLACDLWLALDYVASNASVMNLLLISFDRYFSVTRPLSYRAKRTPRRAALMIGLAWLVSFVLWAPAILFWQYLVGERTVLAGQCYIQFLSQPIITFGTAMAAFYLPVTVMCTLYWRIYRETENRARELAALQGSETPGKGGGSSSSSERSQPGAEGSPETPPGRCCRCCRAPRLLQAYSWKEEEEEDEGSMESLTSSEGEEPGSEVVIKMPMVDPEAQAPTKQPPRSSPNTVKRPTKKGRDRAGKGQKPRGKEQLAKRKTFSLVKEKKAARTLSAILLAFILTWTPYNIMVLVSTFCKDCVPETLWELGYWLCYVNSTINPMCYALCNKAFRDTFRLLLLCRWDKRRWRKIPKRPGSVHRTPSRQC

Assay [11] can be described thus: cAMP Responsive Elements (CRE) small molecule agonists, cell-based qHTS assay (AID 1963590). The method in brief:
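Cells carrying a CRE-driven beta-lactamase reporter (HEK 293T) are seeded, incubated overnight (18 h), and treated with test compounds for 3 h at 37 C; reporter activity is then detected with a FRET substrate after 2 h at room temperature.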

Assay [12] can be described thus: cAMP Responsive Elements (CRE) small molecule antagonists, cell-based qHTS assay (AID 1963591; active = well fitted inhibition curve with a large enough effect in the signal ratio in the repeat runs, not every such curve was filed as active; the % refers to the signal ratio). The method, boiled down: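 Cells (CRE-bla HEK 293T, DMEM with 10% dialyzed FBS and 25 mM HEPES) are seeded and incubated 18 h. Compounds are added with NKH477 agonist at 0.25 uM final for 3 h, then FRET substrate for 2 h.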
Assay [13] concerns the target Beta-2 adrenergic receptor (Homo sapiens) (UniProt P07550). Briefly: Adrenergic beta2 receptor (ADRB2) small molecule antagonists, cell-based qHTS assay (AID 1963592). Also: nearly all actives have a fitted effect of over 50% in size. Also: potency is read from the fitted curve at half-maximal effect. The method, boiled down: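 Assay format: CHO-ADRB2 cells, 18-20hr seeding at 37C/5% CO2, then compound plus 1nM isoproterenol agonist mix for 0.5hr RT. Homogeneous time-resolved fluorescence cAMP detection after 1hr, expressed as 665/615 nm ratio.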

Assay [14] has the same target. As to the kind of experiment: Adrenergic beta2 receptor (ADRB2) small molecule agonists, cell-based qHTS assay (AID 1963593).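 Also: CHO cells stably overexpressing human ADRB2.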 The method, boiled down:
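CHO cells stably over-expressing ADRB2 were plated overnight at 37C, then dosed with compounds plus a stimulation mix containing 100uM IBMX and 25uM Ro-20-1724 for 0.5hr at room temperature. cAMP was measured by HTRF competition, 1hr.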

Assay [15] deals with D(2) dopamine receptor (Homo sapiens) (UniProt P14416). Briefly: Dopamine D2 receptor (DRD2) small molecule agonists, cell-based qHTS assay (AID 1963594). Also: nearly all actives have a fitted effect of over 35% in size. The method in brief:
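HEK293 cells stably expressing human DRD2, pre-treated with PDE inhibitor Ro20-1724 (0.1 mM final) and compound 10 min at room temperature, then stimulated with NKH477 (200nM […]) for 30 min. cAMP read by HTRF (665/620 nm).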

The target is the same in assay [16]. Briefly: Dopamine D2 receptor (DRD2) small molecule antagonists, cell-based qHTS assay (AID 1963595; active = well fitted inhibition curve with a large enough effect in the signal ratio in the repeat runs, with a control signal flat; the % refers to the signal ratio; also: potency is read from the fitted curve at half-maximal effect). The method, boiled down:
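HTRF cAMP read-out at 665 and 620 nm emission (340 nm excitation). Antagonist mode: compounds were tested against 12 nM quinpirole in DRD2-HEK293 cells, with 200 nM NKH477 raising cAMP and 0.1 mM Ro20-1724 blocking its breakdown.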

Assay [17] addresses Muscarinic acetylcholine receptor M1 (Homo sapiens) (UniProt P11229). As to the kind of experiment: Cholinergic receptor muscarinic 1 (CHRM1) small molecule antagonists, cell-based qHTS assay (AID 1963588). Also: nearly all actives have a fitted effect of over 40% in size. Also: potency is read from the fitted curve at half-maximal effect. The method in brief: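 Compounds were tested at 15 concentrations in three independent runs. Dye-loaded CHRM1-CHO cells were exposed 5 min at room temperature before stimulation by acetylcholine added at 50nM. Intracellular calcium was read kinetically on FDSS for 3 min.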

Assay [18] in a line: p53 small molecule agonists, cell-based qHTS assay with human liver microsomes (AID 1963577).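 Also: p53 response element beta-lactamase reporter cells with liver microsomes plus NADPH.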 The method, boiled down:
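With metabolic activation: human liver microsomes (0.5 mg/mL final) plus NADPH (0.5 mg/mL final) added alongside compounds to p53RE-bla cells; 16 h 37 C exposure; beta-lactamase read by LiveBLAzer fluorescence.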

A short description of assay [19]: p53 small molecule agonists, cell-based qHTS assay with rat liver microsomes (AID 1963578). The method, boiled down: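 Metabolic activation by rat liver microsomes and NADPH, each 0.5 mg/mL final, added right after compounds to p53RE-bla reporter cells (4,000/well, plated 5 h earlier). 16 h at 37 C, then LiveBLAzer substrate for 2 h at room temperature in the dark; fluorescence read-out.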

5-hydroxytryptamine receptor 2A (Homo sapiens), sequence (P28223 whole entry, looked up): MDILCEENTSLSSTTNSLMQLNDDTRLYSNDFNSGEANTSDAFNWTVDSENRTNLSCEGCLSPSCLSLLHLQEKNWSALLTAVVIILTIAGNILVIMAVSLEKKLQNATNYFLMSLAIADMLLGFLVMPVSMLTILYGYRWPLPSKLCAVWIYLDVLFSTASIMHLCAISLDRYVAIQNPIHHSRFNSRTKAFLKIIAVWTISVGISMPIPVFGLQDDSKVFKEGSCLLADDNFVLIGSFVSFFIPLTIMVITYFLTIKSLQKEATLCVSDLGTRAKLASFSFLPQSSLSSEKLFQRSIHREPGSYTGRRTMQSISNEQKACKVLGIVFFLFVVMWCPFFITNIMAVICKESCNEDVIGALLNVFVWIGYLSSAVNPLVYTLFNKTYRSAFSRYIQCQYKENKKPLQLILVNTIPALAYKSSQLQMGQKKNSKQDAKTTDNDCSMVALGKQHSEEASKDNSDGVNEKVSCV
KiSS-1 receptor (Homo sapiens), sequence (Q969F8 whole entry, looked up): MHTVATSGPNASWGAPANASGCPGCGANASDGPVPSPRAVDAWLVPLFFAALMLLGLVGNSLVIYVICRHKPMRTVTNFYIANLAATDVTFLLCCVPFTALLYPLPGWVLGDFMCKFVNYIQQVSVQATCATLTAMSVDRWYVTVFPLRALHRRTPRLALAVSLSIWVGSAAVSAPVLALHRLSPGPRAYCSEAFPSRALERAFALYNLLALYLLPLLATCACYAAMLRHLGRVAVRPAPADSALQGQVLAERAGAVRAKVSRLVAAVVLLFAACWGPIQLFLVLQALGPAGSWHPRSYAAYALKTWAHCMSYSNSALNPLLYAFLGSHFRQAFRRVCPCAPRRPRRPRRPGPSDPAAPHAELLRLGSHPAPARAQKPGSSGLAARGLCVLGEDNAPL
Beta-2 adrenergic receptor (Homo sapiens), sequence (P07550 whole entry, looked up): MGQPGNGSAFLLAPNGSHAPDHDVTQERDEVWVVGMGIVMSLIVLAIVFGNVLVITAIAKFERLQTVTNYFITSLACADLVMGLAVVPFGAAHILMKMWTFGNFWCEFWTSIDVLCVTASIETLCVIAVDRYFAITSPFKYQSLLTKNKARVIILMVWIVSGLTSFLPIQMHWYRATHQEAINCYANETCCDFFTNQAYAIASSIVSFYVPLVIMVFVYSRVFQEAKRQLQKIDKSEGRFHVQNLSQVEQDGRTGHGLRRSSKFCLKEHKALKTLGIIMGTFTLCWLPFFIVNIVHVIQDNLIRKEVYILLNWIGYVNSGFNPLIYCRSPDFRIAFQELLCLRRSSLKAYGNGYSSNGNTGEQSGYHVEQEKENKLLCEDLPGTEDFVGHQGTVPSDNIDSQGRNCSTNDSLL
D(2) dopamine receptor (Homo sapiens), sequence (P14416 whole entry, looked up): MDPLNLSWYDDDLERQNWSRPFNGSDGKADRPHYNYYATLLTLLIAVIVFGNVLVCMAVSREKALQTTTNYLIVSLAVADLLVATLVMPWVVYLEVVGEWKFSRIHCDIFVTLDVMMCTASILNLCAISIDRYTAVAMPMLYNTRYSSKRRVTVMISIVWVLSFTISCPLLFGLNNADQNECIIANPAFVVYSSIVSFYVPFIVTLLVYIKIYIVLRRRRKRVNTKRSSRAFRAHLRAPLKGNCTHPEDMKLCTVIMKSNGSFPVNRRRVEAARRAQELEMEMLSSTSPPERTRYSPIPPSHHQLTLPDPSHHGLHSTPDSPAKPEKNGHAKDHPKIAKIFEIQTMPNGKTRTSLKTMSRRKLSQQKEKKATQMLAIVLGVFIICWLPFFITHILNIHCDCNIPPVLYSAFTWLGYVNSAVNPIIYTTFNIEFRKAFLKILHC

Turning to `C=CCCC(=O)O`, the Potency entry in assay [1], in assay [2], in assay [3], in assay [4], in [5] and in assay [6] was “inactive” throughout. The Potency entry in [7], in assay [8], in [9], in assay [10], in [11] and in assay [12] was “inactive” throughout. The Potency result in assay [13], in assay [14], in assay [15] and in [16] was “inactive” each time.

As to `CN(C)CCOc1ccccc1Cc1ccccc1`, the Potency result in assay [1], in assay [2], in assay [3], in [4], in [5] and in assay [6] was “inactive” throughout. The Potency result in assay [7], in assay [9], in assay [10], in assay [11], in assay [12] and in [15] was “inactive” throughout. Besides, the Potency entry in assay [16] is “inactive”. The Potency was 0.326 µM (active) in [8], 1.45 µM (active) in assay [17] and 33.5 µM (active) in assay [13].

As for `CCCC1CCC(=O)CC1`, the Potency result in [1], in assay [2], in assay [3], in assay [4], in [5] and in assay [6] was “inactive” each time. Besides, the Potency entry in [7], in assay [8], in [9], in [17], in assay [10] and in assay [11] was “inactive” throughout. For the same compound, the Potency result in [12], in assay [13], in [14], in assay [15] and in [16] was “inactive” in each case.

Consider `CC(C)(COC(=O)c1ccccc1)COC(=O)c1ccccc1`, for which the Potency entry in assay [1], in assay [2], in [3], in assay [4], in [5] and in [6] was “inactive” in each case. The Potency result in [7], in assay [8], in [9], in assay [10], in [11] and in assay [12] was “inactive” throughout. Moreover, the Potency result in assay [13], in [15] and in [16] was “inactive” throughout.

In the case of `Cc1cc(CCN2CCN(c3nsc4ccccc34)CC2)cc2c1NC(=O)CC2(C)C`, the Potency is 48.6 µM (active) in assay [1], 45.8 µM (active) in [7], 34.4 µM (active) in assay [13] and 0.243 µM (active) in assay [16]. The Potency entry in assay [2], in assay [3], in assay [4], in assay [18], in [8] and in assay [9] was “inactive” throughout. The Potency result in assay [10] and in assay [15] was “inactive” in each case.

Turning to `C[C@H](NC(CCc1ccccc1)C(=O)O)C(=O)N1CCC[C@H]1C(=O)O` (some centres undefined), the Potency result in assay [1], in [2], in assay [3], in assay [4], in [5] and in [6] was “inactive” throughout. For the same compound, the Potency entry in assay [7], in assay [8], in [9], in assay [17], in assay [10] and in assay [11] was “inactive” each time. Moreover, the Potency entry in [12], in assay [13], in [14] and in [16] was “inactive” throughout.

With `O=CN(CCO)CCO`, the Potency entry in assay [1], in assay [2], in assay [3], in [4], in assay [5] and in assay [6] was “inactive” throughout. For the same compound, the Potency result in assay [7], in assay [8], in [9], in assay [17], in assay [11] and in [12] was “inactive” throughout. Moreover, the Potency result in assay [13], in assay [15] and in [16] was “inactive” each time.

Take `CCCCCCCCCCCCCCCCCCNC(=O)OC1CCN(C(=O)OC[C@H](COC(=O)N(Cc2cccc[n+]2CC)C(=O)c2ccccc2OC)OC)CC1`: in [1], the Potency was 10.6 µM (active). In addition, the Potency result in assay [2], in assay [3], in [4], in assay [19], in assay [5] and in assay [6] was “inactive” each time. Also, the Potency result in [7], in [8], in assay [9], in assay [10] and in assay [15] was “inactive” each time.
